Pf gametocyte: late stage P. falciparum gametocyte viability inhibitors, primary screen, ATP luminescence, HTS; hit rate 0.065% among 150,000; inhibition, % at 10.9 µM; P. falciparum stage V gametocytes, 24 h; AID 743093, 2013;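 active = inhibition above the mean plus 3 SD of compounds within the control limits, set per campaign, cut at about 38% in these data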;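 note: 0% = DMSO wells and 100% = medium only without gametocytes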
Hsp70 activator: Hsp70 transcriptional activators, primary screen, cell-based, HeLa, Hsp70 promoter luciferase, luminescence, 10 µM | hit rate 0.04% among 200,000 | AID 1203, 2008 | activation, % at 10 µM | HeLa Hsp70 promoter luciferase reporter; scaled: vehicle 0, proteasome-inhibitor control 100%;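 active = activation above the mean across all tested compounds plus 3 SD, cutoff set per campaign, cut at about 5.5% in these data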;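 note: 100% = MG132 at 30 µM as the positive control and 0% = DMSO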
S1P4 antag: S1P4 receptor antagonists, primary screen, cell-based | hit rate 0.26% among 220,000 | S1P4-expressing cells, antagonist mode, reporter read-out | inhibition, % at 4.98 µM | AID 1510, 2009 | Sphingosine 1-phosphate receptor 4 (Homo sapiens), O95977; in the data active = inhibition above about 29%;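 note: 0% = wells stimulated with agonist and 100% = vehicle wells without agonist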
S1P4 ag: S1P4 receptor agonists, primary screen, cell-based; Sphingosine 1-phosphate receptor 4 (Homo sapiens), O95977; hit rate 0.35% among 220,000; activation, % at 4.98 µM; S1P4-expressing cell line, agonist reporter assay; in the data active = activation above about 11%;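 note: 0% = DMSO vehicle and 100% = reference agonist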
S1P3 antag-1: S1P3 receptor antagonists, primary screen, cell-based. Sphingosine 1-phosphate receptor 3 (Homo sapiens), Q99500. hit rate 0.27% among 170,000. inhibition, % at 4.98 µM. CHO S1P3 NFAT-BLA reporter, FRET fluorescence, antagonist mode;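 active = inhibition above the plate cutoff, the mean inhibition of test wells on that plate plus 3 SD, cut at about 28% in these data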;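 note: cells challenged with S1P at its EC80 of 0.8 µM; blue over green emission ratio from cleaved BLA substrate after 4 h stimulation; 0% = S1P-stimulated wells and 100% = unstimulated DMSO-only wells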
Target sequence (Q99500 whole entry, looked up): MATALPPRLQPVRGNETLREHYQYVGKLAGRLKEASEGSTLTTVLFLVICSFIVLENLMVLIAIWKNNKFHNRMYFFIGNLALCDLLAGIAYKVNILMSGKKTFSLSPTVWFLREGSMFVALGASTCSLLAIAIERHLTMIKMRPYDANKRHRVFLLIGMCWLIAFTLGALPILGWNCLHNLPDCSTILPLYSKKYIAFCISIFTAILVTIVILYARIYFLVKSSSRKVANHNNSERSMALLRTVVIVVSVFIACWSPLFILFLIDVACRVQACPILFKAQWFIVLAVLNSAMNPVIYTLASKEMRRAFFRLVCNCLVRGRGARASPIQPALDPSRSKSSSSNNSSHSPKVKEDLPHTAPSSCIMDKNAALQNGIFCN
S1P3 antag-2: S1P3 receptor antagonists, retest, confirmation, cell-based; shares compounds with S1P3 antag-1; CHO S1P3 NFAT-BLA reporter, FRET, antagonist mode; inhibition, % at 4.98 µM; hit rate 30% among 240; AID 1429, 2008;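 active = inhibition above the hit threshold that was computed for the earlier primary screen, cut at about 30% in these data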;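 note: 0% = S1P-stimulated wells and 100% = unstimulated DMSO-only wells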
Active calls of the source: *; . = not tested or not shown. Compounds with a hit are over-represented: about 0.83% of the library has one in this group of screens.

SMILES	Pf gametocyte	Hsp70 activator	S1P4 antag	S1P4 ag	S1P3 antag-1	S1P3 antag-2
Cc1ccc(/C=N/Nc2ccc(C(=O)O)cc2)s1	2	0	-30	1	42*	-3
CC(C)=CC(=O)OCC(=O)Nc1ccc(SC(F)F)cc1	20	0	-1	1	-14	.
Cc1ccc(NC(=O)C2(c3ccc([N+](=O)[O-])cc3)CCCC2)cc1	5	0	-2	3	48*	50*
CCOc1cc(S(=O)(=O)NCc2ccncc2)ccc1Cl	3	1	-11	0	29*	20
COc1ccccc1CN1C[C@@H]2C[C@@H](c3[nH]c4c(C)cccc4c3C)N3CCC[C@@]23C1=O	-4	0	-35	-1	-29	.
Cc1onc(-c2ccccc2Cl)c1C(=O)Oc1cccc2cccnc12	-32	0	4	1	-22	.
O=Cc1ccc(OCc2nnsc2Cl)cc1	-42	0	-7	0	-25	.
N#CCSc1nnc(N)s1	.	0	-20	1	-8	.
CCN1/C(=C/C=C/c2oc3ccc(-c4ccccc4)cc3[n+]2CC)Oc2ccc(-c3ccccc3)cc21	0	0	10	1	31*	54*
Cn1ccnc1SCC(=O)c1ccc2ccccc2c1	4	0	-6	0	-9	.
c1ccc(-c2csc3ncnc(NCC4COc5ccccc5O4)c23)cc1 (configuration not stated)	6	0	-1	0	37*	17
CCc1ccc(Nc2ncc3c(n2)CC(c2ccc(OC)cc2)CC3=O)cc1 (configuration not stated)	-43	0	-2	0	.	.
Cc1cccn2c(CNCC3(c4ccccc4)CCCC3)c(C(=O)N3CCOCC3)nc12	.	0	2	1	5	.
CCCOc1ccc(/C=N\NC(=O)CCc2n[nH]c(=O)[nH]c2=O)cc1OC	-3	1	-9	-2	29*	-12
CCOC(=O)N=Nc1c2ccccc2c2nc3no[nH]c3nc12	11	0	-8	1	31*	109*
c1ccc(Nc2ncnc3sc4c(c23)CCC4)cc1	.	0	-4	1	.	.
O=[N+]([O-])c1c(NCc2ccco2)ccc2nonc12	-18	.	0	0	106*	-16
COCCN(C(=O)CSc1nnc(-c2cccc(OC)c2)n1C)c1c(N)n(Cc2ccccc2)c(=O)[nH]c1=O	.	0	0	0	-4	.
CCOc1nc(-c2ccc(Cl)cc2)nc2ccccc12	-18	0	-21	1	39*	-4
COc1ccc(C(CC(=O)c2ccc(C)cc2)Nc2ccc([N+](=O)[O-])cc2)cc1 (configuration not stated)	-3	0	7	0	44*	79*
O=C(c1cnc2ccc3ccccc3c2c1)c1cc(F)ccc1O	9	.	-7	1	32*	-3
COc1ccc(/C=N/NC(=O)CCSc2nc3ccccc3s2)cc1	-14	0	-10	2	16	.
Cc1ccccc1NC(=O)/C=C/c1ccc([N+](=O)[O-])s1	.	1	13	0	36*	42*
O=C(O)CC(CC(=O)Nc1ccc(F)c(Cl)c1)c1ccc(Cl)cc1Cl (configuration not stated)	-1	.	-14	0	59*	-7
Cc1cc(N)n(-c2ccccn2)n1	-17	.	16	2	-10	.
SMILES	Pf gametocyte	Hsp70 activator	S1P4 antag	S1P4 ag	S1P3 antag-1	S1P3 antag-2
CCC(=O)NCCc1nc(-c2ccccc2)no1	-20	.	.	.	.	.
O=C(COC(=O)CCSc1ccccc1)Nc1cc(F)ccc1F	17	0	-8	0	-8	.
CCN(CC)C(=O)CN(c1cccc(C(F)(F)F)c1)S(C)(=O)=O	8	0	-17	-2	.	.
CCCNC(=O)Cn1cnc2sc(C(=O)N3CCN(Cc4ccc5c(c4)OCO5)CC3)c(C)c2c1=O	-6	0	-13	0	30*	-15
CN1CCN(/N=C/c2ccc(-c3ccc([N+](=O)[O-])cc3Cl)o2)CC1	10	0	12	0	54*	20
COc1cccc(CNC(=O)CCCCCn2c(=S)[nH]c3ccc(N4CCOCC4)cc3c2=O)c1	2	0	-16	1	64*	-13
Cc1cc(NNC(=O)Nc2cccc(Cl)c2)nc2c1c(C)nn2C	.	.	10	-1	32*	14
O=C(NCc1ccco1)c1cccc(NC(=O)c2ccccc2)c1	-34	0	7	2	40	.
S=C(Nc1ccccc1)N1N=C(c2cccs2)CC1c1cccs1 (configuration not stated)	-22	0	-12	-2	30*	8
CC(C)C(C(=O)NCc1ccco1)N(C(=O)CNS(=O)(=O)c1ccccc1)c1ccccc1 (configuration not stated)	11	0	4	-2	0	.
O=C1CCC/C=C/C[C@H](CC(=O)N(CCO)Cc2ccccc2)C(=O)N[C@@H](Cc2ccccc2)CO1	-13	.	.	.	.	.
O=C(N/N=C/c1ccc(O)cc1)c1cc(C23CC4CC(CC(C4)C2)C3)[nH]n1	-2	.	12	0	31*	35*
CCCOc1ccc(C2NC(=S)NC(C)=C2C(=O)c2ccccc2)cc1OC (configuration not stated)	.	0	2	-1	5	.
O=C(Nc1ccccc1)C(c1ccccc1)C1CCCC1 (configuration not stated)	17	0	-9	4	52*	48*
COc1ccc(C2=CN(Cc3ccccc3)CCC2=O)cc1	19	.	.	.	.	.
O=C(COc1cccnc1[N+](=O)[O-])Nc1ccc2c(c1)OC(F)(F)O2	10	0	-7	1	-11	.
Cc1nc(N(C)C)c2sc(=S)n(Cc3ccccc3)c2n1	-7	0	-1	-1	-3	.
Cc1nc2ccc(NC(=O)c3cc(S(=O)(=O)N(C)c4ccccc4)ccc3Cl)cc2s1	17	0	-7	4	30*	10
CN1CCc2c(n(CC(O)CN3CCN(CCO)CC3)c3ccccc23)C1=O (configuration not stated)	13	0	-29	2	41*	-9
O=[N+]([O-])c1ccc(C2=NN(c3ccccc3)C(c3ccco3)C2)cc1 (configuration not stated)	-14	.	12	0	34*	46*

Compound activity from PubChem.
